Data on seven compounds can be found in PubChem BioAssay (NCATS).

The structures appear in SMILES notation. Several values for one entry are separate records, joined by “and”; a condition that tells them apart may be missing. Equal entries are not always repeated. Inconclusive results are not listed. Activity calls are given as the source filed them. Unless noted, calls follow the shape of the dose curve; as a rule, active = well fitted curve in the direction sought with a large enough effect; inconclusive = small, poorly fitted or top-dose-only effect, or another doubt; inactive = no such curve, though single readings can be large; an effect the other way counts as inactive or inconclusive.

In assay [1] the test system is Zika virus NS2B-NS3 protease (linked construct). The assay can be described thus: Primary screen NINDS Rhodamine qHTS for Zika virus inhibitors (AID 1347160). Also: nearly all actives have a fitted effect of over 55% in size. Also: potency is read from the fitted curve at half-maximal effect. As to activity change, negative = inhibition: % is scaled to controls: 0 for no effect and ±100 for the full control effect. The essentials:
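Purified linked NS2B-NS3 protease (NS2B hydrophilic domain joined to NS3 protease by flexible linker), 25 nM in 10 mM Tris-HCl pH 8.0, 0.01% Tween 20. Compounds titrated, 15 min preincubation at room temperature; 1.5 microM Rhodamine110 substrate, FITC fluorescence change over 15 min.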

The target of assay [2] is Calcium and integrin-binding protein 1 (Homo sapiens) (UniProt Q99828). Put plainly: Primary qHTS for Identification of Calcium Integrin Binding Protein 1 (CIB1) Competitor (AID 1508620).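 Also: GST tagged CIB1 binding a fluorescein labelled alphaIIb integrin peptide tracer; top concentration of the series differs between compounds; % is scaled to controls: 0 for no effect and ±100 for the full control effect.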 The essentials:
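Fluorescence polarization competition: GST-tagged CIB1 (1 uM final) preincubated with compound 15 min at room temperature, then FITC-labelled alphaIIb peptide (100 nM final) added. After 15 min at room temperature, polarization read at Ex 480/Em 540.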
For orientation: Quantitative high-throughput screening tests each substance at several concentrations.

Assay [3] can be described thus: Primary qHTS for inhibitors of nuclear receptor binding SET domain protein 2 (NSD2) in an isogenic RCH-ACV NSD2 p.E1099K mutant (9B) (AID 1645876). Also: potency is read from the fitted curve at half-maximal effect; nearly all actives have a fitted effect of over 70% in size.
A short description of assay [4]: Primary qHTS for inhibitors of nuclear receptor binding SET domain protein 2 (NSD2) in an RCH-ACV wild type WT cells (2C) (AID 1645877). Also: potency is read from the fitted curve at half-maximal effect; nearly all actives have a fitted effect of over 70% in size.
For assay [5], the target named is Glutathione peroxidase 1 (Homo sapiens) (UniProt P07203). The assay can be described thus: Primary qHTS Assay for Inhibitors of Recombinant Selenoprotein Glutathione Peroxidase 1 (GPX1) (AID 1845191). Also: nearly all actives have a fitted effect of over 65% in size. As to activity, negative = inhibition: % is scaled to controls: 0 for no effect and ±100 for the full control effect. An outline of the steps:
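GR-coupled assay: compounds preincubated 30 min at room temperature with GPX1, then reaction started with CHP; final 10 nM GPX1, 1 mM GSH, 0.5 mM CHP, 0.5 mM NADPH, 100 nM GR, 0.01% BSA, pH 7.5 Tris buffer. NADPH fluorescence (340/450 nm) read at 0 and 15 min.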

Assay [6] addresses Phospholipid hydroperoxide glutathione peroxidase GPX4 (Homo sapiens) (UniProt P36969). Put plainly: Primary qHTS Assay for Inhibitors of Recombinant Selenoprotein Glutathione Peroxidase 4 (GPX4) (AID 1845192). Also: % is scaled to controls: 0 for no effect and ±100 for the full control effect; nearly all actives have a fitted effect of over 65% in size. The note with it: outcome: dose series up to 50 µM unless noted. An outline of the steps:
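GR-coupled assay: recombinant GPX4 preincubated 30 min with compound at room temperature; final 200 nM GPX4, 1 mM GSH, 0.5 mM cumene hydroperoxide, 0.5 mM NADPH, 100 nM GR, 0.01% BSA, pH 7.5 Tris. NADPH fluorescence (340/450 nm) read at 0 and 15 min.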

Assay [7] addresses Luciferin 4-monooxygenase (Photinus pyralis) (UniProt P08659). Put plainly: Primary firefly luciferase (FLuc) qHTS assay for identification of artifact compounds. (AID 1845220). Also: nearly all actives have a fitted effect of over 60% in size.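 As to activity change, negative = inhibition: plate controls were DMSO vehicle for no effect and no enzyme for full effect.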 An outline of the steps:
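Titrated compounds were incubated 15 min at RT, protected from light, with luciferin and ATP at 10 uM; reaction started with 10 nM FLuc, luminescence imaged at 5 min, and concentration-response fitted by Hill equation.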

The subject of assay [8] is Nanoluciferase (engineered Oplophorus gracilirostris luciferase). Put plainly: Primary Nanoluciferase (NLuc) qHTS assay for identification of artifact compounds. (AID 1845222).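 Also: NLuc secreted into diluted conditioned medium of S16 cells; 0% = DMSO and -100% = no enzyme.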 An outline of the steps:
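qHTS format, against NLuc in S16 cell-conditioned medium. Nano-Glo substrate 1:100 was added after 15 min at room temperature. Luminescence was taken after a further 5 min.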

Assay [9] is described as follows: Primary redox qHTS assay for identification of artifact compounds. (AID 1845223).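 Also: 0% = DMSO and 100% = reference compound.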 An outline of the steps:
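Amplex Red (25 uM) and HRP (250 mU/mL) in HBSS, with compounds for 15 min, then 250 uM DTT for 30 min, room temperature, dark. Fluorescence 525/598 nm read; normalized to DMSO and 10 uM DA3003; Hill fit.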

Assay [10] deals with HaCat. The assay can be described thus: Cytotoxic Profiling of Annotated Libraries Using Quantitative High-Throughput Screening (AID 1296008). Also: potency is read from the fitted curve at half-maximal effect; nearly all actives have a fitted effect of over 60% in size. The note with it: Five cell lines viability, CellTiter-Glo ATP luminescence, 48-72 h; max response: stronger effect = lower value. An outline of the steps:
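Cells exposed to compounds for 48 or 72 hr at 37 degrees Celsius. Viability read as ATP-coupled luminescence with CellTiter-Glo after 10 min at room temperature.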

In assay [11] the test system is Es-2. Put plainly: Primary qHTS to identify gynecologic anti-cancer compounds using libraries of approved drugs and bioactive compounds (AID 1345084). Also: nearly all actives have a fitted effect of over 55% in size. Also: potency is read from the fitted curve at half-maximal effect. As to activity change, negative = cytotoxicity: % is scaled to controls: 0 for no effect and ±100 for the full control effect. Conditions: Gynecologic cancer cell panel viability, ATPlite luminescence, 48 h; series mostly up to 57.5 µM. An outline of the steps:
(§1)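 ATP-based viability (ATPlite), 1,000 cells/well, 16 h pre-incubation, 48 h compound at 37 C, 5% CO2, 15 min RT before read.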

Assay [12] concerns C33A. Described as above. Conditions: Gynecologic cancer cell panel viability, ATPlite luminescence, 48 h; series mostly up to 57.5 µM. The essentials: as §1
Assay [13] has as its system CASKI. The assay is described as above. The note with it: Gynecologic cancer cell panel viability, ATPlite luminescence, 48 h; series mostly up to 57.5 µM. An outline of the steps:
as §1
Background: ATP-based viability assays read luminescence as a measure of living cells.

In assay [14] the test system is HeLa. Described as above. Conditions: Gynecologic cancer cell panel viability, ATPlite luminescence, 48 h; series mostly up to 57.5 µM. The essentials: as §1
The subject of assay [15] is Hek293T. Described as above. The note with it: Gynecologic cancer cell panel viability, ATPlite luminescence, 48 h, control line for the selectivity index; series mostly up to 57.5 µM. An outline of the steps: as §1
Assay [16] concerns JEG-3. The description is as above. The note with it: Gynecologic cancer cell panel viability, ATPlite luminescence, 48 h; series mostly up to 57.5 µM. The essentials: as §1
The test system of assay [17] is OV90. Described as above. The note with it: Gynecologic cancer cell panel viability, ATPlite luminescence, 48 h; series mostly up to 57.5 µM. An outline of the steps:
as §1

Assay [18] deals with Tov-21-G. Described as above. The note with it: Gynecologic cancer cell panel viability, ATPlite luminescence, 48 h; series mostly up to 57.5 µM. An outline of the steps:
as §1

For assay [19], the system named is Tov112D. The assay is described as above. Conditions: Gynecologic cancer cell panel viability, ATPlite luminescence, 48 h; series mostly up to 57.5 µM. An outline of the steps: as §1
Assay [20] is described as follows: qHTS drug screen for cell cycle checkpoint inhibitors in PARPi-resistant BRCA-mutant ovarian cancer cell lines. (AID 1963452; calls by dose curve). The note with it: PEO1/OlaR viability, CellTiter-Glo luminescence, 96 h, stronger effect = lower value. The essentials:
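PEO1, PEO4 and PEO1/OlaR ovarian cancer cells, 600 per well, exposed 96 h at 37C to a dilution series. Viability read by CellTiter-Glo luminescence, normalized to DMSO and empty wells; activity summarized as Z-AUC.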

Chain of Glutathione peroxidase 1 (Homo sapiens) (P07203 whole entry, looked up): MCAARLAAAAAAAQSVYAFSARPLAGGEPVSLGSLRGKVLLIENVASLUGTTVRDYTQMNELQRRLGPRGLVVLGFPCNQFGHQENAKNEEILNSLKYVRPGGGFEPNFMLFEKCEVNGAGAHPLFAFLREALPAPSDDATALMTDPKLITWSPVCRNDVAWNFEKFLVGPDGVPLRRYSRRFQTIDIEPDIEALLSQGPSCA
Chain of Phospholipid hydroperoxide glutathione peroxidase GPX4 (Homo sapiens) (P36969 whole entry, looked up): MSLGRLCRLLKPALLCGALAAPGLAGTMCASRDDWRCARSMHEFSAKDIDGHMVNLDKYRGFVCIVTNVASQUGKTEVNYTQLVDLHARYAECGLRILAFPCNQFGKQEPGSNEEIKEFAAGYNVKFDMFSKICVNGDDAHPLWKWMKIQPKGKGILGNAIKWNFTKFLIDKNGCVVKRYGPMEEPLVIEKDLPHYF
Chain of Calcium and integrin-binding protein 1 (Homo sapiens) (Q99828 whole entry, looked up): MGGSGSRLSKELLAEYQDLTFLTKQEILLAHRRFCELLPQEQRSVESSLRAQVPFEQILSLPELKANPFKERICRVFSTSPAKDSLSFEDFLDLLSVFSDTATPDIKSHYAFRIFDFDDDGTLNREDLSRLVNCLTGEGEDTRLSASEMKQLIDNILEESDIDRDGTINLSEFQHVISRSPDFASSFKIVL

`COc1cc(N2CCOCC2)ccc1Nc1ncc(F)c(Nc2ccccc2NS(C)(=O)=O)n1`: the Potency result in assay [1], in [5], in assay [6], in assay [7], in [8] and in assay [9] was “inactive” each time. Besides, the Potency result in assay [11] is “inactive”. Moreover, the outcome in [2] was inactive. Moreover, the Potency in assay [3] was 8.17 µM (active); in [4], 8.17 µM (active); in [10], 7.31 µM (active).
Take `CC(=O)N1CCN([C@H]2CCN(C(=O)N(C)[C@H](C)c3cc(C(F)(F)F)cc(C(F)(F)F)c3)[C@@H](c3ccc(F)cc3C)C2)CC1`: the Potency entry in assay [1], in assay [5], in assay [6], in assay [7], in assay [8] and in assay [12] was “inactive” throughout. Also, the Potency result in [13], in assay [11], in assay [14], in assay [15], in [16] and in [17] was “inactive” in each case. Besides, the Potency result in [18] and in assay [19] was “inactive” in each case. Further, the result in assay [2] was inactive. For the same compound, the Potency in assay [4] was 14.5 µM (active).
Regarding `COc1cc(N2CCN(C(C)=O)CC2)ccc1Nc1ncc(Cl)c(Nc2ccc(N3CCN(C(C)=O)CC3)cc2OC)n1`, the Potency entry in [1], in [5], in assay [6], in [7], in [9] and in assay [12] was “inactive” each time. The Potency result in [11] and in [16] was “inactive” in each case. Also, the outcome in assay [2] was inactive. For the same compound, the Potency in [3] was 8.17 µM (active) and 16.6 µM (active); in assay [4] it was 6.49 µM (active) and 13.2 µM (active). Further, the Z-AUC was 0.859 (inactive) in assay [20], 0.393 in assay [20] (measured here: PEO1 parental Z-AUC) and 0.132 in assay [20] (measured here: PEO4 Z-AUC).
Consider `Cc1nnsc1C(=O)Nc1ccc(-n2nc(C(F)(F)F)cc2C(F)(F)F)cc1`, for which the outcome in assay [2] was inactive. The Potency was 20.5 µM (active) in [3] and 11.5 µM (active) in [4]. In addition, the Potency result in assay [5], in [6], in [7], in assay [8], in [9] and in assay [12] was “inactive” throughout. Moreover, the Potency entry in assay [13], in [11], in [14], in [15], in [16] and in assay [17] was “inactive” throughout. Also, the Potency result in assay [18] and in assay [19] was “inactive” each time.
In the case of `CN(CC(=O)N(Cc1ccc(C2CCCCC2)cc1)c1ccc(C(=O)O)cc1)S(=O)(=O)c1c(F)c(F)c(F)c(F)c1F`, the Potency is 2.82 µM (active) in assay [1], 7.28 µM (active) in assay [3], 4.59 µM (active) in assay [4] and 25.1 µM (active) in assay [16]. For the same compound, the result in assay [2] was inactive. Besides, the Potency result in assay [5], in [7], in assay [8], in assay [9] and in [11] was “inactive” throughout.
As to `C=C1[C@@H](C2=CC(=O)OC2)CC[C@@]2(O)[C@@H]1CC1[C@H]2CC[C@@H]2C[C@@H](O[C@H]3O[C@@H](C)[C@@H](O[C@@H]4O[C@H](CO[C@@H]5O[C@H](CO)[C@@H](O)[C@H](O)[C@H]5O)[C@@H](O)[C@H](O)[C@H]4O)[C@H](OC)[C@H]3O)CC[C@]12C` (stereo partly drawn), in assay [2], the outcome was inactive. Besides, the Potency in [3] is 1.94 µM (active); in assay [12] it was 3.55 µM (active); in assay [18], 3.16 µM (active); in [19], 2.24 µM (active). Moreover, the Potency result in assay [5] and in assay [6] was “inactive” in each case. Moreover, the activity change, negative = inhibition in [7] was 0.528% [at 11.6 µM] (inactive). In addition, the activity, negative = inhibition in [8] was -0.15% [at 11.6 µM] (inactive). Further, the activity change, negative = cytotoxicity in assay [13] is -6.72% [at 11.6 µM] (inactive); in [17], -0.0855% [at 11.6 µM] (inactive).
Regarding `C=C1[C@@H](C)[C@H]2[C@H](Cc3c[nH]c4ccccc34)NC(=O)[C@]23C(=O)/C=C/C(=O)[C@H](O)/C(C)=C\[C@@H](C)C/C=C/[C@H]3[C@@H]1O`, the Potency result in assay [1], in assay [5], in assay [7], in assay [9], in assay [12] and in assay [13] was “inactive” each time. Besides, the Potency result in assay [11], in [15], in assay [16], in [17] and in [19] was “inactive” in each case. Moreover, the result in assay [2] was inactive. Moreover, the Potency in assay [3] is 3.99 µM (active); in [4], 0.796 µM (active).
